Results taken from the supplement of paper PMC12669032.

What was measured:
Test in all cases: growth AUC relative to DMSO control (median of replicates) (fraction); higher = more growth (less inhibition), active = hit call of the paper
Conditions in all cases: 20 µM; 24 h;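 active = AUC reduced over 20% with Padj below 0.05 in at least 2 of 3 replicates; inactive = otherwise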
[1] = tested on: Coprococcus comes
Procedure, shortened: (§1)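 Starting at OD600 0.05, gut bacterial monocultures in mGAM were grown anaerobically at 37 °C with 20 µM compound (1% DMSO) under pierced gas-permeable seals. OD600 was read every hour for 24 h, and the lowest OD of each curve was set to 0. Area under the growth curve was normalised to the plate median of solvent-only wells, or to row and column medians on the industrial chemical plate, and the median of three biological replicates grown on separate days is given.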

[2] = tested on: Escherichia coli ED1a
Procedure, shortened: as §1

[3] = tested on: Escherichia coli IAI1
Procedure, shortened: as §1

[4] = tested on: Eubacterium rectale
Procedure, shortened: as §1

[5] = tested on: Fusobacterium nucleatum subsp. animalis
Procedure, shortened: as §1

[6] = tested on: Lactobacillus gasseri
Procedure, shortened: as §1

[7] = tested on: Lactobacillus paracasei
Procedure, shortened: as §1

[8] = tested on: Odoribacter splanchnicus
Procedure, shortened: as §1

[9] = tested on: Parabacteroides distasonis
Procedure, shortened: as §1

[10] = tested on: Parabacteroides merdae
Procedure, shortened: as §1

[11] = tested on: Roseburia intestinalis
Procedure, shortened: as §1

[12] = tested on: Streptococcus salivarius
Procedure, shortened: as §1

Measured: growth AUC

CNC(=O)Oc1ccccc1OC(C)C
inactive: [1] 0.974 | [2] 0.986 | [3] 0.982 | [4] 0.952 | [5] 0.994 | [6] 0.892 | [7] 0.982 | [8] 1.02 | [9] 1.01 | [10] 0.981 | [11] 1.01 | [12] 0.98

COP(=S)(OC)Oc1ccc(Sc2ccc(OP(=S)(OC)OC)cc2)cc1
inactive: [1] 1.03 | [2] 1.05 | [3] 1.01 | [4] 1.01 | [5] 1.09 | [6] 1.03 | [7] 0.973 | [8] 1.13 | [9] 1.01 | [10] 1.05 | [11] 1.03 | [12] 1.01

Cc1nc(N(C)C=O)nc(OC(=O)N(C)C)c1C
inactive: [1] 0.995 | [2] 0.975 | [3] 0.954 | [4] 1.03 | [5] 1.06 | [6] 0.976 | [7] 0.985 | [8] 0.981 | [9] 1.04 | [10] 0.982 | [11] 0.964 | [12] 0.999

O=c1oc2ccccc2c(O)c1C(CC(O)c1ccc(-c2ccc(Br)cc2)cc1)c1ccccc1 (stereo not given)
inactive: [1] 0.923 | [2] 1 | [3] 0.97 | [4] 0.883 | [5] 0.936 | [6] 0.801 | [7] 0.838
active: [8] 0.167 | [9] 0.516 | [10] 0.25 | [11] 0.654 | [12] 0.553

CCOC(=O)C(SP(=S)(OC)OC)c1ccccc1 (stereo not given)
active: [9] 0.746
inactive: [1] 1.02 | [2] 0.991 | [3] 0.976 | [4] 0.821 | [5] 0.904 | [6] 1.05 | [7] 1.02 | [8] 0.958 | [10] 0.958 | [11] 1.03 | [12] 1

C=CCC1=C(C)C(OC(=O)C2C(C=C(C)C)C2(C)C)CC1=O (mixture of isomers)
inactive: [1] 0.963 | [2] 0.968 | [3] 1.01 | [4] 1.09 | [5] 1.01 | [6] 0.818 | [7] 0.943 | [8] 1.01 | [9] 0.771 | [10] 0.955 | [11] 0.924 | [12] 0.953

O=C(O)c1ccccc1C(=O)Nc1cccc2ccccc12
inactive: [1] 0.971 | [2] 1.05 | [3] 1 | [4] 1.08 | [5] 1.06 | [6] 0.979 | [7] 1.02 | [8] 1.06 | [9] 0.979 | [10] 0.987 | [11] 0.993 | [12] 0.932

C#CC(C)(C)NC(=O)c1cc(Cl)cc(Cl)c1
inactive: [1] 1 | [2] 0.984 | [3] 0.963 | [4] 1.04 | [5] 0.95 | [6] 0.91 | [7] 1.03 | [8] 1.06 | [9] 1.01 | [10] 1.01 | [11] 0.936 | [12] 0.914

COP(=S)(OC)SCN1C(=O)c2ccccc2C1=O
inactive: [1] 1 | [2] 1 | [3] 0.991 | [4] 0.967 | [5] 0.947 | [6] 1.11 | [7] 0.986 | [8] 0.968 | [9] 0.982 | [10] 0.988 | [11] 0.901 | [12] 0.979

O=[N+]([O-])c1cc(Cl)ccc1Cl
inactive: [1] 0.935 | [2] 0.983 | [3] 0.979 | [4] 1.04 | [5] 1.04 | [6] 0.872 | [7] 1.05 | [8] 1.04 | [9] 1.01 | [10] 0.987 | [11] 0.931 | [12] 0.981

CCC/C(=N\OCC)C1=C(O)CC(CC(C)SCC)CC1=O (stereo not given)
inactive: [1] 0.986 | [2] 0.986 | [3] 0.973 | [4] 0.937 | [5] 0.867 | [6] 0.964 | [7] 0.978 | [8] 0.979 | [9] 0.991 | [10] 0.988 | [11] 1 | [12] 1.01

O=[N+]([O-])/N=C1\NCCN1Cc1ccc(Cl)nc1
inactive: [1] 0.975 | [2] 1.02 | [3] 1 | [4] 1.06 | [5] 1.06 | [6] 0.862 | [7] 0.951 | [8] 1.09 | [9] 1.02 | [10] 1.07 | [11] 0.955 | [12] 0.97

CNC(=O)Oc1cccc2ccccc12
inactive: [1] 1.03 | [2] 1.01 | [3] 0.982 | [4] 1.05 | [5] 1.03 | [6] 0.907 | [7] 1.1 | [8] 1.05 | [9] 0.944 | [10] 1 | [11] 0.973 | [12] 1.03

C1CCC(NC2CCCCC2)CC1.O=NO
inactive: [1] 0.832 | [2] 0.991 | [3] 0.95 | [5] 1 | [6] 1.06 | [7] 0.985 | [8] 0.93 | [9] 0.936 | [11] 1 | [12] 0.986
active: [4] 0.601 | [10] 0.753

O=c1[nH]c2c(c(=O)n1C1CCCCC1)CCC2
inactive: [1] 0.945 | [2] 0.99 | [3] 0.987 | [4] 0.899 | [5] 0.834 | [6] 0.923 | [7] 1.02 | [8] 0.98 | [9] 0.999 | [10] 0.973 | [11] 0.982 | [12] 0.998

CCOc1cc(C(C)(C)C)ccc1C1COC(c2c(F)cccc2F)=N1 (stereo not given)
inactive: [1] 0.996 | [2] 0.998 | [3] 1.02 | [4] 1 | [5] 1.08 | [6] 0.932 | [7] 1.01 | [8] 1.04 | [9] 0.891 | [10] 0.878 | [11] 0.948 | [12] 1.02

Cc1cc(Cl)ccc1O[C@H](C)C(=O)O
inactive: [1] 1.01 | [2] 1 | [3] 0.98 | [4] 1.06 | [5] 1.08 | [6] 0.873 | [7] 0.979 | [8] 1.1 | [9] 0.961 | [10] 0.956 | [11] 0.898 | [12] 0.988

CCC(C)c1cc([N+](=O)[O-])cc([N+](=O)[O-])c1OC(=O)C=C(C)C (stereo not given)
inactive: [1] 0.945 | [2] 0.968 | [3] 0.973 | [4] 0.978 | [5] 0.802 | [6] 0.762 | [7] 0.955 | [10] 0.902 | [11] 0.948 | [12] 0.872
active: [8] 0.515 | [9] 0.418

CCCN(CCC)C(=O)SCc1ccccc1
inactive: [1] 1.01 | [2] 1.01 | [3] 0.985 | [4] 1.09 | [5] 1.01 | [6] 1.02 | [7] 0.963 | [8] 1.08 | [9] 0.89 | [10] 0.998 | [11] 0.984 | [12] 1

Clc1ccccc1-c1nnc(-c2ccccc2Cl)nn1
inactive: [1] 0.911 | [2] 0.99 | [3] 0.978 | [4] 0.997 | [5] 0.943 | [6] 0.964 | [7] 0.79 | [8] 0.887 | [9] 0.991 | [10] 1.03 | [11] 1.1 | [12] 0.984

CCOP(=S)(OCC)SCSc1ccc(Cl)cc1
inactive: [1] 0.975 | [2] 0.986 | [3] 0.964 | [4] 0.909 | [5] 1.07 | [6] 0.884 | [7] 1 | [8] 1.06 | [9] 0.911 | [10] 0.977 | [11] 0.939 | [12] 1.03

COc1nc(C)nc(NC(=O)NS(=O)(=O)c2ccccc2Cl)n1
inactive: [1] 0.971 | [2] 0.982 | [3] 0.988 | [4] 0.986 | [5] 1.02 | [6] 1.07 | [7] 1.01 | [8] 0.952 | [9] 1.01 | [10] 0.979 | [11] 0.995 | [12] 0.992

CCNc1nc(NC(C)C)[nH]c(=O)n1
inactive: [1] 0.992 | [2] 1.03 | [3] 1.05 | [4] 0.992 | [5] 1.06 | [6] 1.03 | [7] 0.963 | [8] 0.994 | [9] 1.02 | [10] 1 | [11] 1.04 | [12] 1.02

CC(C)Nc1nc(Cl)nc(NC(C)C)n1
inactive: [1] 0.958 | [2] 1.03 | [3] 0.978 | [4] 1.07 | [5] 1.04 | [6] 0.983 | [7] 1.06 | [8] 0.797 | [9] 1.02 | [10] 0.968 | [11] 0.962 | [12] 0.99

O=[N+]([O-])c1c(Cl)c(Cl)cc(Cl)c1Cl
inactive: [1] 1.01 | [2] 0.99 | [3] 1.02 | [4] 0.954 | [5] 0.983 | [6] 1.14 | [7] 0.927 | [8] 1.02 | [9] 0.986 | [10] 1.01 | [11] 1.06 | [12] 1
